In PubChem BioAssay (Tox21):
Values joined by “and” are separate entries in the source; they are usually repeats but may differ in a detail not shown here. Equal entries are not always repeated. A structure can be active in one record and inactive in another. Active and inactive are the calls of the source. Entries that show only a call come without a potency. Unless noted, calls come from the whole dose curve; as a rule, active = well fitted curve in the direction sought with a large enough effect in the repeat runs; inconclusive = weak or mixed curves; inactive = no such curve, though single readings can be large; an effect the other way counts as inactive or inconclusive.

Columns and labels:
[1] = qHTS assay to identify small molecule antagonists of the thyroid receptor (TR) signaling pathway - cell viability counter screen (AID 743064); note: nearly all actives have a fitted effect of over 50% in size
Method in brief: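 Viability of T3-stimulated (1 nM final) GH3.TRE-Luc cells is measured by CellTiter-Fluor fluorescence after 23.5 h compound exposure at 37 °C plus 30 min reagent incubation.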

[2] = qHTS assay to identify small molecule antagonists of the thyroid receptor (TR) signaling pathway (AID 743065); note: nearly all actives have a fitted effect of over 55% in size; note: potency is the fitted concentration of half-maximal effect
Method in brief: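 GH3.TRE-Luc rat pituitary cells (two TREs driving luciferase) were dosed with compound, then stimulated with 1 nM T3 (final) for 23.5 h at 37 C. ONE-Glo luminescence was the read-out, with CellTiter-Fluor fluorescence as the cytotoxicity counter-screen.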

[3] = system: thyroid hormone receptor (rat, GH3 cells); assay: qHTS assay to identify small molecule agonists of the thyroid receptor (TR) signaling pathway (AID 743066; calls by dose curve)
[4] = qHTS assay to identify small molecule antagonists of the estrogen receptor alpha (ER-alpha) signaling pathway - cell viability counter screen (AID 743074; calls by dose curve;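 note: HEK293 cells carrying ER-alpha-UAS-bla reporter stimulated with 17beta-estradiol; nearly all actives have a fitted effect of over 45% in size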; note: potency is the fitted concentration of half-maximal effect)
[5] = qHTS assay to identify small molecule antagonists of the estrogen receptor alpha (ER-alpha) signaling pathway using the BG1 cell line - cell viability counter screen (AID 743081);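 note: compound given together with 17beta-estradiol as the ER stimulus; nearly all actives have a fitted effect of over 45% in size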; note: potency is the fitted concentration of half-maximal effect
Aromatase (Homo sapiens) = Aromatase (Homo sapiens) (UniProt P11511); assay: qHTS assay to identify aromatase inhibitors (AID 743083); note: nearly all actives have a fitted effect of over 55% in size; note: potency is the fitted concentration of half-maximal effect
[6] = biological target: Estrogen receptor (Homo sapiens) (UniProt P03372); assay: qHTS assay to identify small molecule antagonists of the estrogen receptor alpha (ER-alpha) signaling pathway (AID 743069; active = well fitted curve in the direction sought with a large enough effect in the signal ratio in the repeat runs, not every such curve was filed as active; inconclusive = weak or mixed curves, or effect the other way; inactive = no such curve, though single readings can be large or run the other way; the % refers to the signal ratio)
Method in brief: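 Beta-lactamase FRET fluorescence is read after 2 hr at room temperature with LiveBLAzer B/G substrate. Before that, ER-alpha-bla HEK293 cells sit 4 hr after plating, then receive compound plus 17beta-estradiol and incubate 18 hr at 37C.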

[7] = biological target: Estrogen receptor (Homo sapiens) (UniProt P03372); assay: qHTS assay to identify small molecule agonists of the estrogen receptor alpha (ER-alpha) signaling pathway (AID 743075; calls by dose curve;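 note: HEK293 GripTite cells with ER-alpha and UAS-driven beta-lactamase reporter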; note: potency is the fitted concentration of half-maximal effect)
[8] = biological target: Estrogen receptor (Homo sapiens) (UniProt P03372); assay: qHTS assay to identify small molecule agonists of the estrogen receptor alpha (ER-alpha) signaling pathway using the BG1 cell line (AID 743079); note: nearly all actives have a fitted effect of over 20% in size; note: potency is the fitted concentration of half-maximal effect
[9] = qHTS assay to identify small molecule antagonists of the estrogen receptor alpha (ER-alpha) signaling pathway using the BG1 cell line (AID 743080; calls by dose curve;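 note: BG1 cells stimulated with 17beta-estradiol alongside compound; series mostly up to about 70 µM; nearly all actives have a fitted effect of over 25% in size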)
Method in brief: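 Readout is ONE-Glo luminescence, taken 30 min at room temperature after reagent addition, preceded by a CellTiter-Fluor viability read; BG1-Luc-4E2 cells had received compound and 17beta-estradiol for 21.5 h at 37 C.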

Estrogen receptor (Homo sapiens), sequence (P03372 whole entry, looked up): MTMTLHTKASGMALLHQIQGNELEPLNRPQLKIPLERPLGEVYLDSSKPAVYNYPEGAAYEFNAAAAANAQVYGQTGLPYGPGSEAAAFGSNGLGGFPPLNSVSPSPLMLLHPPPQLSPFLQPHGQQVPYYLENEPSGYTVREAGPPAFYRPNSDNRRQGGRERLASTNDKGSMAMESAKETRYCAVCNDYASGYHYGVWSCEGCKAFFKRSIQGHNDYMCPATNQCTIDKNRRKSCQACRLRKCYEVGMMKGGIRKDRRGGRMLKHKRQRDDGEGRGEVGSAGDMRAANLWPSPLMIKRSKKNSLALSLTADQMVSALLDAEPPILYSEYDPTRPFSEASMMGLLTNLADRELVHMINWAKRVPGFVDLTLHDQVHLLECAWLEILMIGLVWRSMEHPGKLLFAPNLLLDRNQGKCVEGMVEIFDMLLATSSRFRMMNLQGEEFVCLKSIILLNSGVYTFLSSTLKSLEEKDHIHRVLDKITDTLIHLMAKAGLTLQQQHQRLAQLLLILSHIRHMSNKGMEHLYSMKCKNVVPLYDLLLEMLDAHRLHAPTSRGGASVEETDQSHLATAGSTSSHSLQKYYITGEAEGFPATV
Aromatase (Homo sapiens), sequence (P11511 whole entry, looked up): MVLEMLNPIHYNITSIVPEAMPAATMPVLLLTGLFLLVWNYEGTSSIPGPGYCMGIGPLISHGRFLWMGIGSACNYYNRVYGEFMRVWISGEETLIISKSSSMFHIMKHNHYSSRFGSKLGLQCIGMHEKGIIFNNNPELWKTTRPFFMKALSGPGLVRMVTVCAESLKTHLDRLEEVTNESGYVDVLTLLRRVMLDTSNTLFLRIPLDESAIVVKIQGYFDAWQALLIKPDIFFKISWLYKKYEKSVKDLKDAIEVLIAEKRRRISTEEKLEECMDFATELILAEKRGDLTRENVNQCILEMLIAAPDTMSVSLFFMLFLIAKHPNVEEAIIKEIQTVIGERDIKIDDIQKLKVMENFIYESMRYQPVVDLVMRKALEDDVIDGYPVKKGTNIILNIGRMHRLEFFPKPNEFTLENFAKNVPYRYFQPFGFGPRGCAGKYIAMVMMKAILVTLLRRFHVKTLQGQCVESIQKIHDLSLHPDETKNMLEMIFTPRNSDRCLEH

Row | SMILES | Potency [1] | Potency [2] | Potency [3] | Potency [4] | Potency [5] | Potency (Aromatase (Homo sapiens)) | Potency [6] | Potency [7] | Potency [8] | Potency [9]
1 | IC(I)I | inactive | inactive | inactive | inactive | inactive | inactive | – | – | – | –
2 | Cc1ccc(C)c(O)c1 | inactive | inactive | inactive | inactive | inactive | inactive | – | – | – | –
3 | CCO[Si](CCCNC(N)=O)(OCC)OCC | – | inactive | inactive | inactive | inactive | inactive | inactive | inactive | inactive | inactive
4 | C=CN1CCCC1=O | inactive | – | – | inactive | inactive | inactive | inactive | inactive | inactive | inactive
5 | Clc1ccc(Sc2cc(Cl)c(Cl)cc2Cl)cc1 | inactive | inactive | inactive | inactive | inactive | inactive | – | – | – | –
6 | CC1(C)OC(=O)NC1=O | inactive | inactive | inactive | inactive | inactive | inactive | – | – | – | –
7 | Oc1c(Cl)ccc(Cl)c1Cl | – | inactive | inactive | inactive | inactive | inactive | – | inactive | inactive | inactive
8 | CCCOCCO | – | inactive | inactive | inactive | inactive | inactive | – | – | – | –
9 | Nc1ccc2c(O)cc(S(=O)(=O)O)cc2c1 | – | 54.5 µM (active) | inactive | inactive | inactive | inactive | – | – | – | –
10 | Nc1ccc(O)c(N)c1 | – | – | inactive | inactive | 60.7 µM (active) and 61.1 µM (active) | inactive | inactive | inactive | – | inactive
11 | CC(C)(Oc1ccc(Cl)cc1)C(=O)O | – | – | – | inactive | inactive | inactive | – | – | – | –
12 | O=S1(=O)CCCO1 | – | inactive | inactive | inactive | inactive | inactive | inactive | inactive | inactive | inactive
13 | CC(=O)[C@H]1CC[C@H]2[C@@H]3CC=C4C[C@@H](O)CC[C@]4(C)[C@H]3CC[C@]12C | – | – | inactive | inactive | inactive | inactive | inactive | 952 nM [inconclusive] (active) and 3.46 µM [inconclusive] (active) | 596 nM (active) and 5.44 µM (active) | inactive
14 | Cc1ccc(S(=O)(=O)NCl)cc1 | – | – | inactive | inactive | inactive | inactive | inactive | inactive | inactive | inactive
15 | CCCCCCCCCCCCO | – | inactive | inactive | inactive | inactive | inactive | inactive | inactive | inactive | inactive
16 | CC(=O)Nc1ccc2c(c1)Cc1cc(NC(C)=O)ccc1-2 | – | inactive | inactive | inactive | inactive | inactive | inactive | inactive | 9.66 µM (active) and 864 nM (active) | –
17 | c1ccc2c(c1)ccc1ncccc12 | – | – | – | inactive | inactive | inactive | – | – | inactive | inactive
18 | c1ccc2c(c1)ccc1cc3c(ccc4ccccc43)cc12 | – | inactive | inactive | inactive | inactive | inactive | inactive | inactive and 19.3 µM [fluorescent] (active) | inactive | –
19 | CC[C@]12CCCN3CCc4c(n(c5ccccc45)[C@@](O)(C(=O)OC)C1)[C@@H]32 | – | – | inactive | inactive | inactive | inactive | – | – | – | –
20 | Nc1ccc(N)c(Cl)c1 | – | inactive | inactive | inactive | inactive | 61 µM (active) and inactive | – | – | – | inactive
21 | O=C(O)CCCCCCCCCCCC(=O)O | – | inactive | inactive | inactive and 4.36 µM (active) | inactive | inactive | – | – | – | –
22 | C=CCCCCCCCCCC | – | inactive | inactive | inactive | inactive | inactive | – | – | – | –
23 | c1ccc2ncccc2c1 | – | inactive | inactive | – | inactive | inactive | inactive | inactive | inactive | inactive
24 | Cc1cccc(Nc2ccccc2C(=O)O)c1C | – | 21.1 µM (active) and 54.5 µM (active) | inactive | inactive | inactive | inactive | – | – | – | –
25 | COc1ccc(-c2coc3cc(O)cc(O)c3c2=O)cc1 | – | 61.1 µM (active) | inactive | – | inactive | inactive | – | 6.97 µM [inconclusive] (active) and 13.8 µM [activator] (active) | 436 nM (active) and 864 nM (active) | –
26 | CCCCCCOCCOCCO | – | inactive | inactive | inactive | inactive | inactive | – | – | – | –
27 | O=C(CCCN1CCC(O)(c2ccc(Cl)cc2)CC1)c1ccc(F)cc1 | – | 26.6 µM (active) and 61.1 µM (active) | – | inactive | inactive | inactive | – | – | – | –
28 | CN(Cc1cnc2nc(N)nc(N)c2n1)c1ccc(C(=O)N[C@@H](CCC(=O)O)C(=O)O)cc1 | – | 335 nM (active) and 54.5 nM (active) | inactive | 0.239 µM (active) | inactive | inactive | – | inactive | inactive | –
29 | O=C1CCc2ccccc2O1 | – | inactive | inactive | inactive | inactive | inactive | inactive | inactive | inactive | inactive
30 | Cc1ccc(/C(=C\CN2CCCC2)c2ccccn2)cc1 | – | – | inactive | inactive | inactive | inactive | inactive | inactive | inactive | inactive
